Source: PubChem BioAssay (Tox21)
Inconclusive results are not listed. Unmarked numbers belong to inactive results. The source made the active and inactive calls. Calls come from the whole dose curve; as a rule, active = well fitted inhibition curve with a large enough effect in the repeat runs; inconclusive = weak or mixed curves; inactive = flat fitted curve, though single readings scatter.

What follows are molecules tested against Luciferin 4-monooxygenase (Photinus pyralis) (UniProt P08659) (assay: qHTS assay to identify small molecule inhibitors of firefly luciferase (AID 1224835; note: nearly all actives have a fitted effect of over 25% in size)). Details: purified P. pyralis luciferase, luminescence inhibition; series mostly up to 115 µM; activity change, negative = inhibition: at the top concentration.
Chain of Luciferin 4-monooxygenase (Photinus pyralis) (P08659 whole entry, looked up): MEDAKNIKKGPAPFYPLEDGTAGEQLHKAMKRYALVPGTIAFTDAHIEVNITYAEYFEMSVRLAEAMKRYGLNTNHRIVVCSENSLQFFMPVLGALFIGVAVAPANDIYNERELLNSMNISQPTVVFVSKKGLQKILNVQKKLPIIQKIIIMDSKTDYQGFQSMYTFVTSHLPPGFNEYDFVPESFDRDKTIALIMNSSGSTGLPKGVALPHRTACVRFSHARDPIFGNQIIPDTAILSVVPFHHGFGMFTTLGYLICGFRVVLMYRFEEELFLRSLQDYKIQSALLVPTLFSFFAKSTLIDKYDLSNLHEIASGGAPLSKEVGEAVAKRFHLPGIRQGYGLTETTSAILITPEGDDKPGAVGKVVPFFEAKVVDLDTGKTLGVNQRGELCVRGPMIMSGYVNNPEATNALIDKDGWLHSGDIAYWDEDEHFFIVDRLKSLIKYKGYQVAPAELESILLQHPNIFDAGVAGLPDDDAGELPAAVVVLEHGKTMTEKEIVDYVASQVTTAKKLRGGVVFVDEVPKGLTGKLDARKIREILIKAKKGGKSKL
Text: U.S. Tox21 Program National Center for Advancing Translational Sciences [NCATS] NIH Chemical Genomics Center [NCGC] U.S. Environmental Protection Agency [EPA] National Institutes of Environmental Health Sciences [NIEHS] National Toxicology Program [NTP] U.S. Food and Drug Administration [FDA] Tox21 Assay Overview: Firefly (Photinus pyralis) luciferase is one of the most commonly used transcriptional reporters. Firefly luciferase reporter-gene assays are generally considered one of the most sensitive assay types (Wood, 1995; Wood, 1998). However, it was initially observed, in 1991, by Thompson et al., that compounds that resemble the substrates of firefly luciferase (FLuc) can act as competitive inhibitors of the enzyme, and that these compounds, upon interaction with luciferase in the cell, can actually stabilize the protein and increase its half-life. Previous profiling work by other groups to determine the prevalence of compounds that affect FLuc enzymatic activity (PubChem AID 411) identified that ~3% of the MLSMR library (then at ~72K) inhibited FLuc. […] Thus the Tox21 10K library is profiled for activity against FLuc using a biochemical assay of purified FLuc and KM concentrations of FLuc substrates (D-luciferin and ATP).
These assay plates were then treated with 23nL of compound or DMSO using a Kalypsys pin tool, which allows for delivery of a 6-point interplate titration of each compound to the assay plate (quantitative HTS.) 1 uL of firefly luciferase mix (containing 50 mM Tris acetate, pH 7.6, 0.04 uM P. pyralis luciferase, 0.01% Tween, 0.05% BSA and dH2O) was then delivered by FRD to each well. Luciferase activity was then measured using a ViewLux CCD imager.
% is set by controls: 0 for no effect and ±100 for the full control effect.

Compound	activity change, negative = inhibition	Potency
CCCCC[Si](OCC)(OCC)OCC	2.01%	
CC(C)(C)NCCO	2.11%	
O=c1[nH]c(=O)c2[nH]c(=O)[nH]c2[nH]1	-3.23% [at 10.5 µM]	
N#CCCOCCOCCC#N	-3.15%	
C=CCCCCCCCCCCC	6.44% [at 10.5 µM]	
C=C(C)[C@@H]1CC[C@@H](C)C[C@@H]1O	5.41%	
C=CC(C)(O)CC/C=C(\C)CC (stereo not given)	-0.456%	
Cc1ccccc1C(=O)N1CC/C(=N\OS(=O)(=O)O)c2ccc(Cl)cc21	0.299% [at 52.9 µM]	
Oc1ccccc1Cc1ccccc1O	-3.65%	
CCN1CN(CC)CN(CC)C1	1.43%	
C1=C\CC/C=C\CC/1	4.78%	
CCCCCCCCCCCCOC(C)=O	-0.0161%	
C[Si]1(C)N[Si](C)(C)N[Si](C)(C)N1	-0.183%	
C[C@H](CCC(=O)NCC(=O)O)[C@H]1CC[C@H]2[C@@H]3[C@H](O)C[C@@H]4C[C@H](O)CC[C@]4(C)[C@H]3C[C@H](O)[C@]12C	2.08%	
CCCCCCCCCCCCCC(=O)OC	0.636%	
c1ccc(CNc2ncnc3nc[nH]c23)cc1	-2.81%	
COc1cc([N+](=O)[O-])ccc1N	4.41%	
CCCCCCCC[Si](OCC)(OCC)OCC	2.91%	
C[N+](C)(C)CC(O)CCl (stereo not given)	-1.64%	
CCOC(=O)CCc1ccccc1	-0.0333%	

Compound	activity change, negative = inhibition	Potency
F[Si-2](F)(F)(F)(F)F	5.83%	
CCCC(C)CC (stereo not given)	1.91%	
CC(C)COC(=O)CCCCC(=O)OCC(C)C	1.83%	
CC(=O)N1CCN(c2ccc(O)cc2)CC1	-2.11% [at 52.9 µM]	
COc1cc(C=O)ccc1OC(=O)C(C)C	0.59%	
OC(CCN1CCCCC1)(c1ccccc1)c1ccccc1	-0.0195% [at 52.9 µM]	
CCC(=O)c1ccc(O)cc1	-1.83% [at 52.9 µM]	
C1=CCC(c2ccccc2)CC1 (stereo not given)	2.01%	
COC(/C=C(\C)CCC=C(C)C)OC	-5.85%	
SCCSCCS	-2.34%	
C1CCN2C[C@@H]3C[C@@H](CN4CCCC[C@@H]34)[C@H]2C1	-0.29% [at 52.9 µM]	
C=COCCOCCOC=C	3.87%	
CCC1Nc2cc(Cl)c(S(N)(=O)=O)cc2S(=O)(=O)N1 (stereo not given)	-0.687% [at 52.9 µM]	
O=S(=O)(O)c1cc(O)ccc1O	0.482%	
FC(F)(F)c1ccc(Cl)cc1Cl	-1.76%	
Nc1cc(C(=O)O)ccc1Cl	2.99%	
CCC(C)N (stereo not given)	0.373%	
C/C=C(\C)C(=O)OCC/C=C\CC		35.6 µM (active)
CCS(=O)(=O)CCn1c([N+](=O)[O-])cnc1C	1.48% [at 52.9 µM]	
CCC(O)C(C)(C)C (stereo not given)	2.82%	
